Assay [1] is described as follows: antimalarial activity against Dd2 strain (AID 2302;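 active means growth inhibition above 50% at the single 2 µM test dose, taken to imply half-maximal potency below 2 µM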;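 further: 0% = DMSO untreated growth and 100% = chloroquine plus artemisinin killed control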). The settings on record: P. falciparum Dd2 in RBCs, LDH growth readout, 72 h; at 2 µM; stronger effect = higher value.
The nature of assay [2]: human hepatoma cell viability loss – ATP luminescence, cytotoxicity control for P. falciparum antimalarial project, primary screen (AID 2303;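 active means inhibition above 50%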;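 further: 0% = DMSO wells and 100% = digitonin-killed cells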). The note with it: HepG2 viability, 24-48 h, at 10 µM, stronger effect = higher value.
Assay [3] deals with L-lactate dehydrogenase (Plasmodium falciparum (isolate CDC / Honduras)) (UniProt Q27743). Briefly: PfLDH activity inhibition – cell lysate, 3D7 strain, counter-screen for P. falciparum growth inhibition project (AID 2304).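 Further: 0% = vehicle and 100% = reference inhibitor.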 The settings on record: P. falciparum 3D7 crude extract, LDH APAD/NBT absorbance; at 2 µM; stronger effect = higher value. A general note: A counterscreen serves to expose hits that act by an unwanted route or on another target.

The nature of assay [4]: inhibition of 3D7 malaria parasite growth – strain 3D7 (AID 2306).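 Further: 0% = DMSO wells and 100% = chloroquine plus artemisinin control wells.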 The note with it: P. falciparum 3D7 erythrocytic growth, LDH absorbance, 72 h; at 2 µM; stronger effect = higher value.
For assay [5], the target named is Calcium-dependent protein kinase 1 (Plasmodium falciparum (isolate 3D7)) (UniProt P62344). Briefly: PfCDPK1 kinase inhibitors, biochemical, TCAMS library (AID 1159585; cut-off not given, nearly all actives have IC50 up to about 0.98 µM;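 further: inhibitors leave more ATP so luminescence rises with inhibition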). The settings on record: recombinant PfCDPK1, Kinase-Glo ATP depletion luminescence. In general terms: In Kinase-Glo more light means more ATP remaining.
In assay [6] the target is Plasmodium falciparum protein kinase 6 (PK6, PF3D7_1337100) (UniProt Q8IDW1). Briefly: PfPK6 kinase inhibitors, biochemical, TCAMS library (AID 1159586). The settings on record: recombinant PfPK6, Kinase-Glo ATP depletion luminescence.
The target of assay [7] is Protein kinase 7 (PK7), Plasmodium falciparum 3D7 (PF3D7_0213400) (UniProt Q7YTF7). The assay is described as follows: inhibition of Plasmodium PK7 catalytic activity – biochemical, TCAMS antimalarial set, Kinase-Glo luminescence (AID 1159587). The note with it: recombinant PfPK7, Kinase-Glo ATP depletion luminescence.
Assay [8] addresses Calcium-dependent protein kinase 4 (Plasmodium falciparum (isolate 3D7)) (UniProt Q8IBS5). Briefly: PfCDPK4 kinase inhibitors, biochemical, TCAMS library (AID 1159588; cut-off not given, nearly all actives have IC50 up to about 0.91 µM). The note with it: recombinant PfCDPK4, Kinase-Glo ATP depletion luminescence.

Growth inhibition, inhibition and outcome data for 20 compounds are collected here from PubChem BioAssay.

Values without a mark were called inactive. For some of these results: Entries with a potency or affinity are not part of this list. The source made the active and inactive calls. Unless noted, how the calls were made is not given here.

Sequence of Calcium-dependent protein kinase 4 (Plasmodium falciparum (isolate 3D7)) (Q8IBS5 whole entry, looked up): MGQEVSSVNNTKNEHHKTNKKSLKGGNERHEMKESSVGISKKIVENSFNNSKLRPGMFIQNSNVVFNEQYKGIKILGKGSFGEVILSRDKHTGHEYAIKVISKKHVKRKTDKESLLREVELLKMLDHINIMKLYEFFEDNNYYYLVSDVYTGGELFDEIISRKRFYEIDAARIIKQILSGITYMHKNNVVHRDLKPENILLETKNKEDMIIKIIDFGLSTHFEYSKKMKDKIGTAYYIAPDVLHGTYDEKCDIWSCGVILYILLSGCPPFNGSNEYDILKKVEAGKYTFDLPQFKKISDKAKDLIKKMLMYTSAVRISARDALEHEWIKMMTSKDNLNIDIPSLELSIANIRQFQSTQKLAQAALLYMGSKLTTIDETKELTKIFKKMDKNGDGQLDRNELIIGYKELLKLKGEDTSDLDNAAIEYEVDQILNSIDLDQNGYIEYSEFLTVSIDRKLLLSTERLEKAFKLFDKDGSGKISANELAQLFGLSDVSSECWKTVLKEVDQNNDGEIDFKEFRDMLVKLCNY
Sequence of Protein kinase 7 (PK7), Plasmodium falciparum 3D7 (PF3D7_0213400) (Q7YTF7 1-343): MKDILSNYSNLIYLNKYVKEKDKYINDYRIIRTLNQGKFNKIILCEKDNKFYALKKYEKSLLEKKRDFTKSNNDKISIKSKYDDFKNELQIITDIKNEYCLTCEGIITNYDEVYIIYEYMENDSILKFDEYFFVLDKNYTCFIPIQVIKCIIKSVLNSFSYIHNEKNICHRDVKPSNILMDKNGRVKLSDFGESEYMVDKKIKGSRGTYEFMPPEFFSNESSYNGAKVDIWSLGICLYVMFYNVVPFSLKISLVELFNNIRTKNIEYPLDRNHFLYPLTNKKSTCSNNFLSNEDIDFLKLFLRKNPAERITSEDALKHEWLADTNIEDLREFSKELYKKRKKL
Sequence of L-lactate dehydrogenase (Plasmodium falciparum (isolate CDC / Honduras)) (Q27743 whole entry, looked up): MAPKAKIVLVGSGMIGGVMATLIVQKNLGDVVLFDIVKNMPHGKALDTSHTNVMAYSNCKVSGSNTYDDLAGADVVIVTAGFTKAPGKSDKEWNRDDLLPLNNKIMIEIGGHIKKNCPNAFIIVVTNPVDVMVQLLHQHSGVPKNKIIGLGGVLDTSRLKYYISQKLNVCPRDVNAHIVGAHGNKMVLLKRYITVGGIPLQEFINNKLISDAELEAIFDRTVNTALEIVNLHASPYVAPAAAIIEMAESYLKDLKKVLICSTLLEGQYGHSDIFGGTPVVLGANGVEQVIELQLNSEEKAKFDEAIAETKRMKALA
Sequence of Calcium-dependent protein kinase 1 (Plasmodium falciparum (isolate 3D7)) (P62344 whole entry, looked up): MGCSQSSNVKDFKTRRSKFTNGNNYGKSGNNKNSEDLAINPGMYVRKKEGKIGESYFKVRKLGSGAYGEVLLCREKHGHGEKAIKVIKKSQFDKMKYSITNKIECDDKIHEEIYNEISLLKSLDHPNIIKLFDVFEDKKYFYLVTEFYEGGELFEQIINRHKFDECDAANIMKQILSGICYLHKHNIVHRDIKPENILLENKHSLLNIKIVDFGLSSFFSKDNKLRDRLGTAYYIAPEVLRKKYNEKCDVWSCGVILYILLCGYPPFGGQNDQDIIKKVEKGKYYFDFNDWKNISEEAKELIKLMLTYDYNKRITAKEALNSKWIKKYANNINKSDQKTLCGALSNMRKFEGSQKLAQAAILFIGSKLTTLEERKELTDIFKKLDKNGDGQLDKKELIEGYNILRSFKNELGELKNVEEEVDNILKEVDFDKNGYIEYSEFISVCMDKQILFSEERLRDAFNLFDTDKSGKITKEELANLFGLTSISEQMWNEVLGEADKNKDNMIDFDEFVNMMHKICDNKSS
Sequence of Plasmodium falciparum protein kinase 6 (PK6, PF3D7_1337100) (Q8IDW1 1-305): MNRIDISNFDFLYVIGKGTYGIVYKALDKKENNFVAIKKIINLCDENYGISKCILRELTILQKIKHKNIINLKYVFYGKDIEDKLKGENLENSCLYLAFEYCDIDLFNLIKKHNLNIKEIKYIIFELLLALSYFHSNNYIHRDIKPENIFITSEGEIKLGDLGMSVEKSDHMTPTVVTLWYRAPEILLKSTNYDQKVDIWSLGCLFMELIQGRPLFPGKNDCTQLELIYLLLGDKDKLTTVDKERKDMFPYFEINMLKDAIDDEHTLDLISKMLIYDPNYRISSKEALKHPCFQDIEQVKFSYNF

For `NC(N)=NN=C1C=Cc2cccc3cccc1c23`, the growth inhibition in assay [1] is 49%; in assay [4], 100% (active). The inhibition (usually the drop in the measured response relative to a control, in per cent) in assay [2] was 9%; in assay [3] it was 1%. In addition, the outcome in assay [5], in assay [6], in assay [7] and in assay [8] was inactive.
Take `COc1cc2nc(NCCc3ccccc3)nc(NCCc3ccccc3)c2cc1OC`: the growth inhibition in assay [1] is 100% (active); in assay [4], 101% (active). Moreover, the inhibition in assay [2] is 99% (active); in assay [3] it was 2%. Also, the outcome in assay [5], in assay [6], in assay [7] and in assay [8] was inactive.
In the case of `COc1cc(C(=O)NCc2nn(CCN3CCC(N4CCCC4)CC3)cc2-c2ccc(Cl)c(Cl)c2)cc(OC)c1OC`, the values for the growth inhibition in assay [1] and in assay [4] were -8% and 97% (active), respectively. Besides, the inhibition in assay [2] is 16%; in assay [3] it was -1%. In addition, the result in assay [5], in assay [6], in assay [7] and in assay [8] was inactive.
Consider `CC(C)(C)COC(=O)c1ccc(NC(=O)N[C@@H](Cc2ccc(O)cc2)C(=O)NC2CCN(Cc3ccc(O)cc3)C2)cc1` (stereo not given in full), for which the growth inhibition in assay [1] is 21%; in assay [4] it was 94% (active). Moreover, the inhibition is 3% in assay [2] and -1% in assay [3]. Moreover, the result in assay [5], in assay [6], in assay [7] and in assay [8] was inactive.
`CC(=O)Nc1ccc(C(=O)Nc2ccc(-c3cccc(-c4nc5ccc(C(F)(F)F)cc5[nH]4)c3)cc2)cn1`: the figures for the growth inhibition in assay [1] and in assay [4] were 98% (active) and 102% (active), respectively. Moreover, the inhibition is 29% in assay [2] and -2% in assay [3]. For the same compound, the result in assay [5], in assay [6], in assay [7] and in assay [8] was inactive.
As for `Cc1cc(C(=O)CN2C(=O)NC3(CCOc4ccccc43)C2=O)c(C)n1Cc1ccco1` (stereo not given), the growth inhibition is 42% in assay [1] and 93% (active) in assay [4]. Moreover, the inhibition was 13% in assay [2] and 5% in assay [3]. The outcome in assay [5], in assay [6], in assay [7] and in assay [8] was inactive.
For the compound `Cc1cccc(N2CCN(C3CCC(NC(=O)c4cc5ccccc5[nH]4)CC3)CC2)c1C` (stereo not given), the figures for the growth inhibition in assay [1] and in assay [4] were 21% and 101% (active), respectively. For the same compound, the figures for the inhibition in assay [2] and in assay [3] were 49% and -4%, respectively. The outcome in assay [5], in assay [6], in assay [7] and in assay [8] was inactive.
On to `NC(N)=NCCN(Cc1ccccc1)c1ccccc1`, for which the figures for the growth inhibition in assay [1] and in assay [4] were 98% (active) and 100% (active), respectively. Also, the results for the inhibition in assay [2] and in assay [3] were 8% and 3%, respectively. For the same compound, the outcome in assay [5], in assay [6], in assay [7] and in assay [8] was inactive.
Take `CC(C)c1cccc(C(C)C)c1NC(=O)NNC(=O)c1ccc(CCN2CCC(c3nc(COCC(F)(F)F)c(-c4ccc(F)cc4)o3)CC2)cc1`: the values for the growth inhibition in assay [1] and in assay [4] were 34% and 88% (active), respectively. Further, the inhibition in assay [2] is 61% (active); in assay [3], -2%. In addition, the outcome in assay [5], in assay [6], in assay [7] and in assay [8] was inactive.
Take `O=S(=O)(c1ccccc1Cl)N1CCCCC(c2ccc(C(F)(F)F)cc2)=N1`: the growth inhibition in assay [1] was 72% (active); in assay [4], 86% (active). Further, the inhibition was 22% in assay [2] and 4% in assay [3]. Also, the result in assay [5], in assay [6], in assay [7] and in assay [8] was inactive.
With `O[C@@H](c1ccccc1)[C@@H]1CN(CCc2ccccc2)CC[C@@]1(O)c1ccccc1`, the growth inhibition in assay [1] was 92% (active); in assay [4] it was 97% (active). Moreover, the inhibition in assay [2] and in assay [3] was -2% each time. The result in assay [5], in assay [6], in assay [7] and in assay [8] was inactive.
Take `CN(CCCN)CCCNc1ccnc2cc(Cl)ccc12`: the growth inhibition in assay [1] is -2%; in assay [4], 101% (active). Besides, the inhibition in assay [2] is 1%; in assay [3], -10%. For the same compound, the result in assay [5], in assay [6], in assay [7] and in assay [8] was inactive.
In the case of `Cc1ccc(CNC(=O)[C@H](Cc2ccccc2)Nc2ccnc(NCC3CCCCC3)n2)cc1`, the results for the growth inhibition in assay [1] and in assay [4] were 61% (active) and 92% (active), respectively. Further, the inhibition in assay [2] is 84% (active); in assay [3], -2%. Moreover, the result in assay [5], in assay [6], in assay [7] and in assay [8] was inactive.
On to `O=C(Nc1cncc(NC(=O)c2ccc(Cl)c(Cl)c2)c1)c1ccc(Cl)c(Cl)c1`, for which the values for the growth inhibition in assay [1] and in assay [4] were 70% (active) and 101% (active), respectively. Also, the inhibition in assay [2] is 12%; in assay [3] it was 0%. Also, the outcome in assay [5], in assay [6], in assay [7] and in assay [8] was inactive.
In the case of `COc1ccc2nccc([C@@H](O)CN3CCC(NC(=O)C(c4cc5ccccc5s4)N4CC(C)OC(C)C4)CC3)c2c1` (stereo not given in full), the values for the growth inhibition in assay [1] and in assay [4] were 44% and 93% (active), respectively. For the same compound, the figures for the inhibition in assay [2] and in assay [3] were 12% and -6%, respectively. Further, the result in assay [5], in assay [6], in assay [7] and in assay [8] was inactive.
Take `O=S(=O)(Nc1ccc2nccc(N3CCNCC3)c2c1)c1ccc(-c2ccccc2)cc1`: the growth inhibition in assay [1] is -1%; in assay [4], 101% (active). For the same compound, the results for the inhibition in assay [2] and in assay [3] were -3% and -2%, respectively. For the same compound, the result in assay [5], in assay [6], in assay [7] and in assay [8] was inactive.
Take `COc1cccc(C2=CC(c3ccccc3)n3ncc(C(=O)Nc4ccc(Cl)cc4)c3N2)c1` (stereo not given): the growth inhibition is 28% in assay [1] and 88% (active) in assay [4]. Moreover, the figures for the inhibition in assay [2] and in assay [3] were 7% and -1%, respectively. In addition, the outcome in assay [5], in assay [6], in assay [7] and in assay [8] was inactive.
Take `COc1ccc(Nc2nccc(NCC(O)c3cccc(C(F)(F)F)c3)n2)cc1` (stereo not given): the growth inhibition was 33% in assay [1] and 98% (active) in assay [4]. Besides, the inhibition in assay [2] was 22%; in assay [3], -2%. Further, the result in assay [5], in assay [6], in assay [7] and in assay [8] was inactive.
As to `NC(Cc1ccc(Cl)cc1)=NCCN1CCCCCC1`, the growth inhibition in assay [1] was 94% (active); in assay [4], 93% (active). For the same compound, the inhibition in assay [2] is -8%; in assay [3] it was -2%. The outcome in assay [5], in assay [6], in assay [7] and in assay [8] was inactive.
As for `COc1cc(Nc2ncc3c(C)nc(-c4cccc(Nc5ccc(CN6CCS(=O)(=O)CC6)cc5)c4)n3n2)cc(OC)c1OC`, the figures for the growth inhibition in assay [1] and in assay [4] were 79% (active) and 90% (active), respectively. Further, the inhibition in assay [2] and in assay [3] was 2% throughout. Further, the result in assay [5], in assay [6], in assay [7] and in assay [8] was inactive.
